Reference: PubChem BioAssay (Tox21)
Results filed as inconclusive are left out. Calls of active or inactive are those of the source. Unless noted, calls follow the shape of the dose curve; as a rule, active = well fitted curve in the direction sought with a large enough effect in the repeat runs; inconclusive = weak or mixed curves; inactive = no such curve, though single readings can be large; an effect the other way counts as inactive or inconclusive.

Legend:
[1] = qHTS assay to identify small molecule antagonists of the estrogen related receptor (ERR) signaling pathway from Tox21 library - cell viability counter screen (AID 1224834); also: nearly all actives have a fitted effect of over 30% in size
In short: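 Viability readout (CellTiter-Fluor fluorescence, 30 min at 37 C) multiplexed with the ERR assay; cells treated 17.5 h at 37 C with compounds delivered in DMSO.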

[2] = target: Luciferin 4-monooxygenase (Photinus pyralis) (UniProt P08659); assay: qHTS assay to identify small molecule inhibitors of firefly luciferase (AID 1224835); also: nearly all actives have a fitted effect of over 25% in size
Sequence of Luciferin 4-monooxygenase (Photinus pyralis) (P08659 whole entry, looked up): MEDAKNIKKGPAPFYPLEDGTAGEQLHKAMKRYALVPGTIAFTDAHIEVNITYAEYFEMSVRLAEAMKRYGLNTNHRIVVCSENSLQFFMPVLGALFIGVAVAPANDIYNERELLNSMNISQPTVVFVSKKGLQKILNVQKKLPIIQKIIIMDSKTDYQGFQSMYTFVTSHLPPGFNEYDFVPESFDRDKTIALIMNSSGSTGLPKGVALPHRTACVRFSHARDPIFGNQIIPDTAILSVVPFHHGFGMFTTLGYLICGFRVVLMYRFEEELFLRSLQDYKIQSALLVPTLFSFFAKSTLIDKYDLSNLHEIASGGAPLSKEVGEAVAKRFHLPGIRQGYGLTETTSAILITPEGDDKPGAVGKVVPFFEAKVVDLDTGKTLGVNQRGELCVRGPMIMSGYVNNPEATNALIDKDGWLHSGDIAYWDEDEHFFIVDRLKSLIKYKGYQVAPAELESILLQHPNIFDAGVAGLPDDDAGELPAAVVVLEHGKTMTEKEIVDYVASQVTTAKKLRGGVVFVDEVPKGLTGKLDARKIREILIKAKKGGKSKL
In short: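 Quantitative HTS format; KM concentrations of both substrates. Purified P. pyralis FLuc activity quantified from luminescence images.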

[3] = qHTS assay to identify small molecule agonists of the constitutive androstane receptor (CAR) signaling pathway - cell viability counter screen (AID 1224836); also: nearly all actives have a fitted effect of over 45% in size
In short: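 Multiplexed viability check: HepG2-CYP2B6-hCAR cells, 15-point compound dosing, 0.75 uM PK11195 final, 23 h at 37 C, CellTiter-Fluor fluorescence.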

[4] = target: Nuclear receptor subfamily 1 group I member 3 (Homo sapiens) (UniProt Q14994); assay: qHTS assay to identify small molecule antagonists of the constitutive androstane receptor (CAR) signaling pathway (AID 1224838);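 also: HepG2 cells stably expressing hCAR with CYP2B6 luciferase reporter stimulated by CITCO; nearly all actives have a fitted effect of over 40% in size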
Sequence of Nuclear receptor subfamily 1 group I member 3 (Homo sapiens) (Q14994 whole entry, looked up): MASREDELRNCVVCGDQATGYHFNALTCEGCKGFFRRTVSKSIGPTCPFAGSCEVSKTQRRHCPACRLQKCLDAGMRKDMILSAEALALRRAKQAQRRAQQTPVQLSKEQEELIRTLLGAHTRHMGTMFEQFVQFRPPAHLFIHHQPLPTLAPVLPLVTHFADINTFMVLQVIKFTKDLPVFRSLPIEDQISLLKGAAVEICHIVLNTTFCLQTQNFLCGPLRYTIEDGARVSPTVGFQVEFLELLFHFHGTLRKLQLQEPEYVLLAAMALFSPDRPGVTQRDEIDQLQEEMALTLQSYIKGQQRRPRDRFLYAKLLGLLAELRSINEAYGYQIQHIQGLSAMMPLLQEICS
In short: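 Quantitative HTS in double-stable HepG2-CYP2B6-hCAR cells. After 4 h plating, cells get compound (15 concentrations) and CITCO at 50 nM final, incubate 24 h at 37 C, then ONE-Glo luminescence is read.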

[5] = target: Nuclear receptor subfamily 1 group I member 3 (Homo sapiens) (UniProt Q14994); assay: qHTS assay to identify small molecule agonists of the constitutive androstane receptor (CAR) signaling pathway (AID 1224839);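 also: HepG2 cells stably carrying human CAR and a CYP2B6 luciferase reporter; nearly all actives have a fitted effect of over 15% in size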
In short: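 Using human hepatoma HepG2 cells engineered with hCAR and a CYP2B6-2.2kb reporter, 15-concentration compound series were incubated 24 h alongside PK11195 at 0.75 uM final, with luminescence quantified afterwards.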

[6] = qHTS assay to identify small molecule antagonists of the estrogen related receptor signaling pathway with the pleiotropic PPARgamma coactivator (PGC) from Tox21 10K library - cell viability counter screen (AID 1224840; active = well fitted cell-killing curve with a large enough effect in the repeat runs, not every such curve was filed as active; also: nearly all actives have a fitted effect of over 40% in size)
In short: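 Compounds in DMSO, alongside positive and negative controls, were pinned onto PGC/ERR cells (2,000 per well). Exposure lasted 17.5 hours at 37 C, followed by a 30-minute CellTiter-Fluor incubation and fluorescence reading.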

[7] = qHTS assay to identify small molecule antagonists of the estrogen related receptor signaling pathway with the pleiotropic PPARgamma coactivator (PGC) from Tox21 10K library (AID 1224841; call rule not given here; also: actives are mostly falling curves and most rising ones were filed inactive; nearly all actives have a fitted effect of over 50% in size)
In short: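 Compound exposure ran 18 hours at 37 C in PGC/ERR cells (2,000/well) that had first rested 6 hours in a 37 C/5% CO2 incubator. Luciferase activity was then detected with One-Glo after a 30-minute room-temperature step.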

[8] = qHTS assay to identify small molecule agonists of the estrogen related receptor signaling pathway with the pleiotropic PPARgamma coactivator (PGC) from Tox21 10K library (AID 1224842); also: nearly all actives have a fitted effect of over 15% in size
In short: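 PGC/ERR reporter cells (NTP line) were seeded 2,000 per well, rested 6 h at 37 C/5% CO2, then pin-dosed with compounds in DMSO for 18 h at 37 C; luciferase read by One-Glo luminescence after 30 min at room temperature.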

[9] = target: Thyrotropin receptor (Homo sapiens) (UniProt P16473); assay: qHTS assay to identify small molecule agonists of the thyroid stimulating hormone receptor (TSHR) signaling pathway (AID 1224843; calls by dose curve; also: nearly all actives have a fitted effect of over 45% in size)
Sequence of Thyrotropin receptor (Homo sapiens) (P16473 whole entry, looked up): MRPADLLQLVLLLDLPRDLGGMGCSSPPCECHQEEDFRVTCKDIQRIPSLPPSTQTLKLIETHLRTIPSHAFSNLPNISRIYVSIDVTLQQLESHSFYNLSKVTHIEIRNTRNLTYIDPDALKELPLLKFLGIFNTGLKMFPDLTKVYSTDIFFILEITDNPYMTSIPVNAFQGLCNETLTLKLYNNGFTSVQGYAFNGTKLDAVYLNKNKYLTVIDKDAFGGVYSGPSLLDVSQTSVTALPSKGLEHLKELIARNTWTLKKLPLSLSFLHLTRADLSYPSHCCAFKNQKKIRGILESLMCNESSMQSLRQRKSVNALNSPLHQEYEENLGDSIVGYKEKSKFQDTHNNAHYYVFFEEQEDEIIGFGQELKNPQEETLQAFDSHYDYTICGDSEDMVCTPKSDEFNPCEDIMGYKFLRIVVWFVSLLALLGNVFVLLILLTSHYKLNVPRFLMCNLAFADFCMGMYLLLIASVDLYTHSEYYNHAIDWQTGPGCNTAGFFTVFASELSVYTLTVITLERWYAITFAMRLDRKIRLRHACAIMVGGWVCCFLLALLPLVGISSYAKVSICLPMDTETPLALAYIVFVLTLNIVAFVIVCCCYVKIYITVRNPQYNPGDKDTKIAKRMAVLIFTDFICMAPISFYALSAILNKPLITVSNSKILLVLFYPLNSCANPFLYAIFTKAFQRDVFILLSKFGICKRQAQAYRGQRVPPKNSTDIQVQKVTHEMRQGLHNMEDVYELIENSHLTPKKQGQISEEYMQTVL
In short: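 TSHR-expressing HEK293 cells (800 per well) were exposed to compounds for 30 min at room temperature. cAMP was then detected by HTRF competition with cAMP-d2 and anti-cAMP cryptate, read after 1 h at room temperature. Fifteen concentrations, triplicate.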

[10] = qHTS assay to identify small molecule agonists of the hypoxia (HIF-1) signaling pathway - cell viability counter screen (AID 1224844; calls by dose curve; also: nearly all actives have a fitted effect of over 50% in size)
In short: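 Luminescent ATP content (CellTiter-Glo, 30 min, room temperature) served as the viability measure in HRE-bla ME-180 cells exposed to compounds for 17 hrs in low-serum medium (0.5% dialyzed FBS).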

[11] = qHTS assay to identify small molecule agonists of H2AX (AID 1224845; active = well fitted activation curve with a large enough effect in the signal ratio in the repeat runs, not every such curve was filed as active; the % refers to the signal ratio)
In short: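 Wild-type CHO-K1 cells plated overnight, then exposed 3 hr at 37C to compounds at 15 concentrations (0.76% DMSO). Lysed, then HTRF anti-pH2AX(S139)-cryptate/anti-H2AX-d2 detection after 24 hr at room temperature; emissions 665 and 620 nm.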

[12] = qHTS assay to identify small molecule agonists of H2AX - cell viability counter screen (AID 1224847; calls by dose curve; also: top concentration of the series differs between compounds; nearly all actives have a fitted effect of over 30% in size)
In short: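 After overnight plating of 1000 CHO-K1 cells per well, a 15-concentration compound series was applied for 3 hr at 37C. Luminescence from CellTiter-Glo, read following 30 min at room temperature, reflected cell viability.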

[13] = qHTS assay to identify small molecule agonists of the estrogen related receptor (ERR) signaling pathway from Tox21 library (AID 1224849; calls by dose curve; also: nearly all actives have a fitted effect of over 15% in size); conditions: ERR reporter cell line, ONE-Glo luciferase, 18 h; at 92.4 µM (top of the series) unless noted
In short: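 We plated ERR reporter cells, waited 6 h, added compounds in DMSO by pin tool and incubated them 18 h at 37 C. ONE-Glo was then added and luminescence read after 30 min.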

[14] = qHTS RealTime-Glo MT Cell Viability Assay in HepG2 cells - 24 hour (AID 1224867); also: nearly all actives have a fitted effect of over 50% in size
In short: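 HepG2 cells (600/well) were dispensed with RealTime-Glo reagents, incubated 5 h at 37 °C, then treated with compounds in DMSO for up to 40 h. Nonlytic NanoLuc luminescence reflecting viable cells was read at each stated time point.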

[15] = A CellTox Green Cytotoxicity Assay to monitor cytotoxicity in HEK293 cells - 0 hour (AID 1224869); also: nearly all actives have a fitted effect of over 50% in size
In short: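 Each value comes from one timepoint of a single continuous run in which HEK293 cells with CellTox Green were exposed to compound for up to 40 h at 37 C, dye fluorescence rising with cell death.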

[16] = qHTS RealTime-Glo MT Cell Viability Assay in HepG2 cells - 40 hour (AID 1224870); also: nearly all actives have a fitted effect of over 50% in size
In short: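 HepG2 cells mixed with RealTime-Glo MT reagents (NanoLuc plus cell-permeant prosubstrate) were seeded at 600 cells/well, incubated 5 h at 37 C/5% CO2, then pinned with compounds in DMSO; nonlytic luminescence tracked viability during 40 h treatment.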

[17] = qHTS assay to identify small molecule antagonists of the constitutive androstane receptor (CAR) signaling pathway - cell viability counter screen (AID 1224837); also: nearly all actives have a fitted effect of over 45% in size
In short: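 Fluorescence from CellTiter-Fluor served as the viability signal. Human hepatoma HepG2 cells stably bearing hCAR and CYP2B6-2.2kb received compound plus CITCO (50 nM final) for 23 hr.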

[18] = qHTS assay to identify small molecule agonists of the hypoxia (HIF-1) signaling pathway (AID 1224846; active = well fitted activation curve with a large enough effect in the signal ratio in the repeat runs, not every such curve was filed as active; the % refers to the signal ratio)
In short: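 Measured by blue/green FRET after loading CCF4-AM: beta-lactamase expressed from a hypoxia response element in ME-180 cells. Test agents were delivered in DMSO and left 17 hrs; cells had been plated 5 hrs earlier in low-serum (0.5% dialyzed FBS) medium.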

[19] = qHTS RealTime-Glo MT Cell Viability Assay in HEK293 cells - 32 hour (AID 1224868)
In short: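 HEK293 cells seeded with NanoLuc/prosubstrate reagent, rested 5 h at 37 C, then dosed and kept at 37 C up to 40 h. Nonlytic real-time luminescence from viable cells read at 0, 8, 16, 24, 32 and 40 h.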

[20] = qHTS assay to identify small molecule antagonists of the estrogen related receptor (ERR) signaling pathway from Tox21 library (AID 1224848); also: nearly all actives have a fitted effect of over 50% in size
In short: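 Cells: ERR line, 2,000/well; 6 h preincubation 37 C/5% CO2. Cpd in DMSO via pin tool; 18 h, 37 C. ONE-Glo, 30 min RT, luminescence.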
% is scaled to controls: 0 for no effect and ±100 for the full control effect.

CCN(CCCCOC(=O)c1ccc(OC)c(OC)c1)C(C)Cc1ccc(OC)cc1 (stereo not given)
inactive: Potency [1] | Potency [2] | Potency [3] | Potency [4] | Potency [5] | Potency [6] | Potency [7] | Potency [8] | Potency [9] | Potency [10] | Potency [11] | Potency [12] | activity change, positive = activation [13] -16.6% [at 42.5 µM] | outcome [14] | Potency [15] | Potency [16]

Cc1ccc(Cl)c(OCC(O)CNC(C)(C)C)c1 (stereo not given)
inactive: Potency [1] | Potency [2] | Potency [3] | Potency [17] | Potency [6] | Potency [10] | Potency [11] | outcome [18] | Potency [12] | outcome [14] | Potency [19] | Potency [15] | Potency [16]

CC/C=C/CCO
inactive: Potency [1] | Potency [2] | Potency [3] | Potency [17] | Potency [6] | Potency [7] | Potency [8] | Potency [11] | Potency [12] | Potency [20] | activity change, positive = activation [13] 5.37% | outcome [14] | Potency [19] | Potency [15] | Potency [16]

O=C(c1ccco1)N1CCNCC1
inactive: Potency [1] | Potency [2] | Potency [3] | Potency [4] | Potency [5] | Potency [6] | Potency [7] | Potency [8] | Potency [9] | Potency [10] | Potency [11] | outcome [18] | Potency [12] | Potency [20] | activity change, positive = activation [13] 3.89% [at 42.5 µM] | outcome [14] | Potency [19] | Potency [15] | Potency [16]

CCCCCCCCS
inactive: Potency [1] | Potency [2] | Potency [3] | Potency [17] | Potency [6] | Potency [10] | Potency [11] | outcome [18] | Potency [12] | outcome [14] | Potency [19] | Potency [15] | Potency [16]

CC/C=C\CCO
inactive: Potency [1] | Potency [2] | Potency [3] | Potency [17] | Potency [6] | Potency [7] | Potency [8] | Potency [10] | Potency [11] | outcome [18] | Potency [20] | activity change, positive = activation [13] 0.448% | outcome [14] | Potency [19] | Potency [15] | Potency [16]

C=Cc1ccc(C=C)cc1
inactive: Potency [1] | Potency [2] | Potency [3] | Potency [17] | Potency [6] | Potency [8] | Potency [9] | Potency [10] | Potency [11] | outcome [18] | Potency [12] | Potency [20] | activity change, positive = activation [13] 3.76% | outcome [14] | Potency [19] | Potency [15] | Potency [16]

Cc1cc(SC2=C(O)C[C@@](CCc3ccc(N)cc3)(C(C)C)OC2=O)c(C(C)(C)C)cc1CO
inactive: Potency [1] | Potency [2] | Potency [3] | Potency [17] | Potency [6] | Potency [7] | Potency [8] | Potency [9] | Potency [10] | Potency [11] | outcome [18] | Potency [12] | Potency [20] | activity change, positive = activation [13] -7.37% | outcome [14] | Potency [19] | Potency [15] | Potency [16]

C1=COCCC1
inactive: Potency [1] | Potency [2] | Potency [3] | Potency [17] | Potency [6] | Potency [10] | Potency [11] | Potency [12] | outcome [14] | Potency [19] | Potency [16]

COc1ccc(CN(CCN(C)C)c2ncccn2)cc1
inactive: Potency [1] | Potency [2] | Potency [3] | Potency [17] | Potency [6] | Potency [9] | Potency [10] | Potency [11] | outcome [18] | Potency [12] | Potency [19] | Potency [15] | Potency [16]

N#C[C@@H]1CC(F)(F)CN1C(=O)CNC1CC2CCC(C1)N2c1ncccn1 (stereo not given in full)
inactive: Potency [1] | Potency [2] | Potency [3] | Potency [17] | Potency [6] | Potency [7] | Potency [8] | Potency [9] | Potency [10] | Potency [11] | outcome [18] | Potency [12] | Potency [20] | activity change, positive = activation [13] -3.52% | outcome [14] | Potency [19] | Potency [15] | Potency [16]

CC(=O)Nc1cccc(N)c1
inactive: Potency [1] | Potency [2] | Potency [3] | Potency [17] | Potency [6] | Potency [7] | Potency [8] | Potency [9] | Potency [10] | Potency [11] | outcome [18] | Potency [20] | activity change, positive = activation [13] -3.33% | outcome [14] | Potency [19] | Potency [15] | Potency [16]

Cc1ccc(NC=O)c(C)c1
inactive: Potency [1] | Potency [2] | Potency [3] | Potency [17] | Potency [6] | Potency [9] | Potency [10] | Potency [11] | outcome [18] | Potency [12] | outcome [14] | Potency [19] | Potency [15] | Potency [16]
